TGFb inhibitor: blocks TGF-b signaling; HepG2 CAGA-GFP TGF-b/SMAD3 reporter, GFP fluorescence, 18 h; TGF-beta stimulated, 500 pg/mL final; Potency, µM (highest dose often 46.1 µM), for the others: top-dose activity, negative = inhibition, most hits filed as inhibitors; hit rate 1.2% among 410,000; further: on the % scale 0 is the no-effect control and ±100 the full control effect; nearly all actives have a fitted effect of over 65% in size
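HEPG2 CAGA-GFP cells (1000/well, DMEM with 1% FBS) were pre-incubated 2 h at 37 degrees C, given compound by pin tool, then stimulated with TGF-beta at 500 pg/mL final for 18 h before per-cell GFP fluorescence imaging.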
ATXN2 expr inh: ATXN2 expression inhibition | HEK-293 ATXN2-luciferase reporter, luminescence, 24 h | Potency, µM (series often up to 57 µM), for inactives: at the highest dose activity change, negative = inhibition, actives largely listed as inhibitors | hit rate 0.72% among 360,000 | AID 1745845; further: on the % scale 0 is the no-effect control and ±100 the full control effect; nearly all actives have a fitted effect of over 55% in size
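ATXN2-luciferase reporter cells (luciferase flanked by upstream and downstream ATXN2 gene portions) were treated 24 h at 37 °C with compounds at up to 57 uM. SteadyGlo luminescence gave expression; GF-AFC fluorescence gave viability.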
RORgamma inh: ROR gamma (mouse) transcription inhibition; Drosophila S2 Gal4-RORgamma UAS-luciferase reporter, 20 h; Potency, µM (titrated, usually from 53.6 µM), for the others: top-dose activity change, negative = inhibition, most hits filed as inhibitors; hit rate 5.4% among 310,000; further: on the % scale 0 is the no-effect control and ±100 the full control effect; nearly all actives have a fitted effect of over 60% in size
Target sequence (P51450 whole entry, looked up, the tested form may be a part): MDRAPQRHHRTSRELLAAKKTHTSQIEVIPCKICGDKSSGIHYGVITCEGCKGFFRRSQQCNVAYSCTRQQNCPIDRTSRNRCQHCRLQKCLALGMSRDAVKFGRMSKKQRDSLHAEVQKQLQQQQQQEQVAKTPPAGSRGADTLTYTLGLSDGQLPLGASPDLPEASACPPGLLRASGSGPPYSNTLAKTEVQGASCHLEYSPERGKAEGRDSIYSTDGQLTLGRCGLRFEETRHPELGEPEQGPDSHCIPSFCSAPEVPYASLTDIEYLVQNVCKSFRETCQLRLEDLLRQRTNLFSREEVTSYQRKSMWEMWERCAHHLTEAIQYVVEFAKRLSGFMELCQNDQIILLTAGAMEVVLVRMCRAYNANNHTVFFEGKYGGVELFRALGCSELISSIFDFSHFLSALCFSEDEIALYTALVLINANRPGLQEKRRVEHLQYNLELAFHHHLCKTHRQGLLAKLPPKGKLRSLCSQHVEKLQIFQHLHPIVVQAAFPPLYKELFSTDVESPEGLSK
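Drosophila S2 cells stably expressing Gal4-DBD/mouse RORγ fusion under metallothionein promoter plus UAS-luciferase; compound 1 h, then 700 uM CuSO4 induction for 20 h at ambient temperature; inhibition read as reduced luminescence.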
ATXN viability: reduces viability in counter-screen for ATXN expression inhibitors | S2 cells (HEK-293 line with an ATXN2-luciferase reporter) viability, CellTiter-Fluor protease fluorescence, 24 h | Potency, µM (titrated, usually from 56.7 µM), usual class: cytotoxic | hit rate 0.49% among 400,000 | AID 651635; further: nearly all actives have a fitted effect of over 40% in size
VP16 counter: counter-screen for ROR gamma inhibitors: Gal4-VP16 reporter; Drosophila S2 Gal4-VP16 UAS-luciferase, luminescence, 20 h; Potency, µM (titrated, usually from 53.6 µM), without a hit: at the highest dose activity, negative = inhibition, actives largely listed as inhibitors; hit rate 3.5% among 310,000;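 further: Gal4-VP16 expression switched on by copper sulfate through the metallothionein promoter; on the % scale 0 is the no-effect control and ±100 the full control effect; nearly all actives have a fitted effect of over 50% in size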
HepG2 viability: HepG2 cytotoxicity, counter-screen for TGF-b inhibitors. HepG2 CAGA-GFP viability, ATP luminescence, 18 h. Potency, µM (doses to about 46.1 µM), without a hit: top-dose activity change, negative = cytotoxicity, actives largely listed as cytotoxic. hit rate 0.76% among 410,000
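HepG2 CAGA-GFP cells (1000/well, DMEM with 1% FBS) received compound, then TGF-beta at 500 pg/mL final, and were incubated 18 hours at 37 degrees C. Viability was read by CellTiter-Glo luminescence. Media-only wells were set as complete cell-killing and DMSO as no toxicity.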
* hit, by the source's call; i = inactive; ? = inconclusive; / = not tested or not shown; [ ] = remark or other dose. In the library only some 6.3% were active in any assay of this set; here they are far more common. The call rests on the fitted dose curve; in most records, active means well fitted curve in the direction sought with a large enough effect; inconclusive means small, poorly fitted or top-dose-only effect, or another doubt; inactive means no such curve, though single readings can be large; an effect the other way counts as inactive or inconclusive. Potency means the concentration at half of the fitted maximal effect.

SMILES	TGFb inhibitor	ATXN2 expr inh	RORgamma inh	ATXN viability	VP16 counter	HepG2 viability
CCC12CN3CC(CC)(CN(C1)C3c1cc(Br)ccc1OC)C2=O (stereo not drawn)	-11.6%	7.4%	/	i	/	0.4%
COc1ccc(CN(C)C(=S)Nc2ccc(OC(F)F)cc2)cc1	-9.7%	-25.1%	?	i	?	-18.6%
Cc1ccc(-c2nn3c(-c4ccccc4)nnc3c3ccccc23)cc1	-13.4%	/	/	/	/	-4.5%
CCCCC(CC)C/C=C1\CC(C(=O)OCC)Oc2ccccc21 (stereo not drawn) (tested in a mixture with another compound)	/	/	1.58µM*	/	29.0%	/
O=c1c2sc3ccccc3c2[nH]c(=S)n1CCN1CCOCC1	-18.9%	15.1%	-21.4%	i	-1.1%[10 µM]	2.7%
O=C(NCCc1ccccc1)c1ccc(S(=O)(=O)N2CCCCC2)cc1	14.9%	/	/	i	/	-0.6%
CCN(CC)C(=O)c1ccc2c(=O)n(Cc3cccc(Br)c3)c(=S)[nH]c2c1	-7.2%	/	7.08µM*	?	12.6µM*	-10.8%
COCc1nnc(NC(=O)c2ccc(S(=O)(=O)N3CCCC3)cc2)o1	3.2%	6.3%	4.47µM*	i	11.2µM*	6.0%
CCN=c1scc(-c2ccc(F)cc2)n1/N=C/c1ccccn1	0.0%	38.4%	17.8µM*	/	1.5%	-2.4%
Oc1ccc(/C=N/Nc2ccc(C(F)(F)F)cn2)cc1	?	23.5%[11.3 µM]	4.47µM*	i	?	-41.6%
CCCCNC(=S)N/N=C/c1cccc(OCC)c1O	-21.6%	11.0%	4.47µM*	i	12.6µM*	-31.3%
Cc1cc(=O)[nH]c(N/N=C/c2c[nH]c3ccccc23)n1	5.1%	/	39.3%	i	-5.2%	-15.7%
Cc1cccc(NC(=S)N/N=C/c2cccc([N+](=O)[O-])c2)c1	?	-4.2%	1.12µM*	i	-9.0%[0.365 µM]	-13.0%
COc1cccc(NC(=O)Cn2c(CCC(=O)O)ccc2-c2ccc(C)cc2)c1	?	/	-14.7%	i	5.8%	15.8µM*
O=S(=O)(c1ccccc1)c1ncc(C(F)(F)F)cc1Cl	?	?	8.91µM*	?	15.8µM*	-60.1%
O=C(CNC(=O)C1COc2ccccc2O1)N/N=C/c1ccc(O)cc1O (stereo not drawn)	?	12.6µM*	12.6µM*	i	-17.1%	-22.6%
COc1cccc(-c2csc(N3CCN(Cc4ccccc4)CC3)n2)c1	-6.4%	45.5%	12.6µM*	i	?	-25.0%
CCCCCn1c(=O)[nH]c2cc(C(=O)Nc3ccc(F)c(F)c3)ccc2c1=O	1.9%	-5.0%	/	?	/	1.8%
Cn1c(=O)n(C)c2cc(N3CCOCC3)c(NS(=O)(=O)c3ccc(Cl)cc3)cc21	13.5%	28.1%	/	i	/	-16.3%
Cc1ccc(NC(=S)N(C)C(c2ccccc2)c2ccccc2)cc1C	?	/	3.55µM*	?	10µM*	-33.4%
CC(C)CN(C(=O)CCNC(=O)c1ccc(Cl)cc1)C1CCS(=O)(=O)C1 (stereo not drawn)	-1.3%	?	/	28.2µM*	/	-1.3%
COc1ccc(C(=O)c2ccc(O)cc2)c(O)c1O	/	/	-23.7%	/	-12.5%	/
COc1ccccc1NC(=S)N1CCN(c2nc(-c3ccccc3)cs2)CC1	-20.7%	-33.8%	14.1µM*	i	?	-13.5%
CCOC1=C2[C@@H](CN(S(=O)(=O)c3ccc(C)cc3)[C@H]2c2ccccc2Cl)[C@H]2C(=O)N(C(C)(C)C)C(=O)[C@H]2C1	?	-5.7%	/	i	/	4.8%
CCOC(=O)c1ccc(CN(Cc2ccc(Cl)cc2Cl)S(=O)(=O)c2cccc(Cl)c2)cc1	-1.2%	/	/	/	/	0.6%
SMILES	TGFb inhibitor	ATXN2 expr inh	RORgamma inh	ATXN viability	VP16 counter	HepG2 viability
Cc1nnc(N2CCCC(C(=O)Nc3cccc(C(F)(F)F)c3)C2)c2nn(-c3ccccc3)c(C)c12 (stereo not drawn)	?	-20.4%	/	15.8µM*	/	-82.7%
FC(F)(F)c1ccc(Nc2nc3ccc(Oc4ccnc(-c5ncc(C(F)(F)F)[nH]5)c4)cc3[nH]2)cc1	/	-11.5%	/	/	/	/
Cc1ccccc1Nc1nc(N)nc(COC(=O)c2cccc(S(=O)(=O)N(C)C)c2)n1	-3.8%	-5.2%	-8.1%	i	0.7%	1.9%
COc1cc(/C=N/OCC(=O)NC23CC4CC(CC(C4)C2)C3)ccc1OCc1ccccc1	20µM*	12.8%	?	i	-4.2%	3.9%
C=CCOc1c(CNc2cccc(C(=O)O)c2)cccc1OC	1.2%	44.2%	10µM*	i	?	9.0%
CN1CCC(NCCC(c2ccc(F)cc2)c2ccc(Cl)cc2)CC1 (stereo not drawn)	?	25.1µM*	?	/	?	15.8µM*
CC(=O)N1c2ccccc2C2(O)N=C(C)SC12 (stereo not drawn)	3.8%	5.0%	7.94µM*	i	4.47µM*	4.1%
COCCC(=O)N1CCOCC1c1cc(C(=O)NCc2ccccc2)no1 (stereo not drawn)	7.8%	11.4%	/	i	/	4.5%
Oc1c(C(Nc2ccccn2)c2ccccc2)ccc2cccnc12 (stereo not drawn)	-18.8%	/	/	/	/	-30.9%
COc1ccc(Oc2ccc(/C=C/C(=O)c3ccc(O)cc3)cc2[N+](=O)[O-])cc1	15.8µM*	22.4µM*	?	/	?	-98.1%
COc1cccc(NC(=S)NCc2ccc3c(c2)cc(C)n3C)c1	5.4%	/	4.47µM*	i	?	6.1%
CC1=C(c2ccccc2)C(=S)NC(C)(C)C1	-7.3%	?	2.51µM*	i	7.08µM*	19.7%
O=C(NCCc1ccccc1)C(=O)NC1CCCCC1	-6.0%	9.3%	-3.7%	i	12.4%	5.6%
CCN(CC)C1CC(=O)N(c2ccc(Br)cc2)C1=O (stereo not drawn)	-29.2%	4.2%	12.6µM*	i	17.8µM*	15.9%
CCOC(=O)c1ccc2ncc(-c3ccccc3)nc2c1	2.0%	66.6%	?	i	-12.5%	2.51µM*
CCC1CCCCN1CCCNC(=O)c1ccc2c(c1)N(Cc1cccc(C)c1)C(=O)c1ccccc1S2(=O)=O (stereo not drawn)	?	?	/	i	/	-94.0%
Cc1ccc(NC(=S)N2CCN(c3ccccn3)CC2)cc1C	?	25.1%	?	i	12.6µM*	-18.2%
COc1cccc(-c2nnc3n2N=C(c2cc(OC)ccc2OC)CS3)c1	2.3%	-34.9%	?	?	-29.5%	-2.6%
CCOC(=O)C1=C(C)C(c2ccccc2)NC(=S)N1 (stereo not drawn)	-1.8%	2.5%	7.08µM*	i	?	-13.6%
